# An excerpt weighted towards active compounds, which were near 3.5% of everything screened.
# mHTT CaM bind: disrupts binding of mutant huntingtin to calmodulin; inhibition, % at 15 µM; P42858; AlphaScreen His-mHTT/GST-CaM binding, luminescence; 190,000 compounds, 3.6% hits
# Pf apPOL inh: Pf-apPOL DNA polymerase inhibition. Recombinant Pf-apPOL, molecular beacon fluorescence, 1.5 h. inhibition, % at 10 µM. 210,000 compounds, 0.25% hits
# Hits are given with their value; – = inactive; · = no result shown; ! = a repeat was not active. Cut-off read from the data, not from the text of the source: active = inhibition above about 50%; inactive = the rest.
SMILES,mHTT CaM bind,Pf apPOL inh
Cc1ccccc1C1CC(c2ccc(F)cc2)Nc2nc(N)nn21 (stereo unspecified),–,–
O=C(Oc1ccccc1)N1CCN(c2ccc([N+](=O)[O-])cc2)CC1,–,–
CCOC(=O)c1c(-c2ccccc2)oc2c1cc(OC(=O)c1cc(OC)c(OC)c(OC)c1)c1ccccc12,–,58
COC[C@H]1CCCN1c1ccc2c(c1)O[C@H](COCc1ccccc1)CN([C@H](C)c1ccccc1)S2(=O)=O,–,–
O=C(Nc1nc(-c2ccccc2)c(-c2ccccc2)o1)c1cccs1,62.0,–
Cc1cc(C)n(S(=O)(=O)c2ccc(I)cc2C)n1,–,–
O=C(Nc1ccccc1[N+](=O)[O-])c1ccc(Cl)c(S(=O)(=O)NCc2ccccc2)c1,–,–
Cn1c(C(=O)NCCN2CCCCC2)cc2c1CCN(Cc1ccc(F)cc1)C2,–,–
O=[N+]([O-])c1cc2c(cc1CN1CCN(c3ccccc3)CC1)OCO2,–,–
O=C(NC(=S)Nc1ccc2c(c1)CCC2)c1ccccc1,·,–
Cc1ccc(CN2CCCN(c3ncccc3-c3nc(C4CC4)no3)CC2)cc1,–,–
CC1(C)C(C=C(Cl)Cl)C1C(=O)Nc1ccccc1Cl (stereo unspecified),–,–
FC(F)(F)c1cccc(N2COc3ccc(Cl)cc3C2)c1,–,–
Cc1ccccc1Cc1c(C)nc2nc(SCC(=O)NCCN3CCCCCC3)nn2c1C,–,–
Cc1ccc(-n2nc3c(c2NC(=O)/C=C/c2ccccc2)CSC3)c(C)c1,–,–
CSc1scc2c1C(=O)C(=CN(C)C)CC2,·,93.0
Cc1ccc(C2CC(=O)C3=C(C2)Nc2ccccc2NC3c2coc3ccc(C)cc3c2=O)cc1 (stereo unspecified),–,–
COC(=O)c1ccc(C2C3=C(CC(C)(C)CC3=O)Nc3ncnn32)cc1 (stereo unspecified),–,–
Cc1ccc(C)n1Cc1ccc(C(=O)O)cc1,53,–
COc1ccc(C(=O)N2CCc3cc(OC)c(OC)cc3C2C)c(OC)c1 (stereo unspecified),–,–
Cn1cc(CCN2CCN(C(=O)c3ccccc3F)CC2)c2cccnc21,–,–
CCCS(=O)(=O)c1c(S(=O)(=O)CCC)c2cnccn2c1C(=O)c1ccc(CC)cc1,–,–
CCOC(CNC(=O)Cn1c(=O)oc2ccccc21)OCC,–,–
O=C(O)c1ccc([N+](=O)[O-])c2c1NC(c1ccccc1)C1CC=CC21 (stereo unspecified),80!,–
N#C/C(=C\c1cc2c(cc1Br)OCO2)c1nc2ccccc2[nH]1,–,–
SMILES,mHTT CaM bind,Pf apPOL inh
CC(C)Sc1nc2c(cnn2-c2ccccc2)c(=O)[nH]1,–,–
CCOc1ccc(S(=O)(=O)NC(=O)c2ccccc2)cc1,–,–
COc1ccc2nc(SCC(=O)N3CCc4ccccc4C3)[nH]c2c1,–,–
CC1=C(C#N)C(=O)N(CCO)C(=O)/C1=C\c1ccc(-c2cc(Cl)ccc2Cl)o1,–,–
COCCN=C1Nc2ccccc2NC12CCCN(C(=O)Cc1ccsc1)C2 (stereo unspecified),98,–
N[C@@H](Cc1ccc(O)c(O)c1)C(=O)O,·,–
CCCC(=O)NCCc1ccccc1,–,–
COc1ccc(CNCc2ccccc2[N+](=O)[O-])c(OC)c1,–,–
O=C1C(Nc2cccc(Cl)c2)=C(N2CCCCC2)C(=O)c2ccccc21,68,–
Cc1sc(NC(=O)c2ccco2)c(C(c2cccnc2)N2CCN(c3ccccn3)CC2)c1C (stereo unspecified),100.0,–
O=C1/C(=C/c2ccc([N+](=O)[O-])cc2)C=C(c2ccccc2)N1c1ccccc1,–,–
Cc1nc(-c2ccc([N+](=O)[O-])cc2)nc2ccccc12,–,–
Cc1nc2c(NC(=O)c3ccccn3)cccn2n1,50,–
COc1cc(/C=C2\C(=O)ON=C2C)cc(Cl)c1OCc1ccccc1,91.0,–
CCC1=NN(C(=O)c2ccc(Br)cc2)C(O)(c2ccccc2)C1 (stereo unspecified),–,–
CC(C)NC(=O)C1=CCN(C(=O)NC(C)(C)C)CC1,–,–
CN(CC(O)COCc1ccccc1)C1CCCCC1 (stereo unspecified),–,–
CC(=O)NC1CCCc2c1[nH]c1ccc(C)cc21 (stereo unspecified),–,98.7
Cc1cc(C)nc(Nc2nc(C(=O)NCCc3c[nH]c4ccccc34)cs2)n1,86,–

# Bioassay records as filed in PubChem.
